The source of these data is article PMC7862700, “An all-to-all approach to the identification of sequence-specific readers for epigenetic DNA modifications on cytosine”.

Assay in all cases: DAPPL (digital affinity profiling via proximity ligation, sequencing); 10 mM Tris-HCl pH 7.5, 50 mM NaCl, 1 mM DTT, 4% glycerol, room temperature, 30 min; GST-TFs on glutathione beads, 16-mer random dsDNA library, 0.1% formaldehyde crosslink after washing; high values mean tight binding
Common to all, as to conditions: protein: recombinant; tags: N-terminal GST; dsDNA, one strand shown

One experiment has as its target T1, FLI1 (Homo sapiens, UniProt Q01543 1-452).
T1 sequence: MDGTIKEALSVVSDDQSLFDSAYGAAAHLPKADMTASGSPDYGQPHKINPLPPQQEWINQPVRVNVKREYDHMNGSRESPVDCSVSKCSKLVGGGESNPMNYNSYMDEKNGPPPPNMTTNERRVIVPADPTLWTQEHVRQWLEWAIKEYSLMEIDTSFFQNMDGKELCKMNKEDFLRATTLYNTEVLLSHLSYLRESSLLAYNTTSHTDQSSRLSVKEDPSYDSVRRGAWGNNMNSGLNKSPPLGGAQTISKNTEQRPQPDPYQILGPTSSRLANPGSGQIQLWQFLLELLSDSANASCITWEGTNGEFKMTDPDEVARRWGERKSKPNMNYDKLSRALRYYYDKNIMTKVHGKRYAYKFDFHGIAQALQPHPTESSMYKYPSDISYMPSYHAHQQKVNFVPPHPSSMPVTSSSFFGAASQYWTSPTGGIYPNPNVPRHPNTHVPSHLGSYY
The procedure, abridged:
(§1)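 Each value of binding signal is a hexamer's read frequency for a factor divided by the same hexamer's frequency in the tag-only sample. Barcoded, bead-captured GST fusions of human transcription factors made in yeast were pooled with that sample and incubated with 200 nmole of a random double-stranded 16-mer DNA library in Tris/NaCl/DTT/glycerol buffer at room temperature for 30 min. Washing, 0.1% formaldehyde crosslinking, proximity ligation, PCR and Illumina NextSeq500 sequencing followed.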

For the next experiment, the target named is T2, ELK1 (Homo sapiens, UniProt P19419 1-428).
T2 sequence: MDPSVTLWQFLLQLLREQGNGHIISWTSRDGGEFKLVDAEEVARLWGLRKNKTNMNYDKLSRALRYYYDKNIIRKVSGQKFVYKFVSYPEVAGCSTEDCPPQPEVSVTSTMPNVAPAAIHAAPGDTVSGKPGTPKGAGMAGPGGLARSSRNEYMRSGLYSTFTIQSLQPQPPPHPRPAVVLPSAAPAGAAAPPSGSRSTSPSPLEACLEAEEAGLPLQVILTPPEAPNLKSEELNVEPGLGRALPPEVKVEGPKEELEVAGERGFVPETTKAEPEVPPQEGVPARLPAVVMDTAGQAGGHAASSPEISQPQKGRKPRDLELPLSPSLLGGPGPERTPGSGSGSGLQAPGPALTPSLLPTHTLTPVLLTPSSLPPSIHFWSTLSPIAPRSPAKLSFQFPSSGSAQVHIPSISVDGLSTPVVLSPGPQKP
The procedure, abridged: as §1

The target in a further experiment is T3, GABPA (Homo sapiens, UniProt Q06546 1-454).
T3 sequence: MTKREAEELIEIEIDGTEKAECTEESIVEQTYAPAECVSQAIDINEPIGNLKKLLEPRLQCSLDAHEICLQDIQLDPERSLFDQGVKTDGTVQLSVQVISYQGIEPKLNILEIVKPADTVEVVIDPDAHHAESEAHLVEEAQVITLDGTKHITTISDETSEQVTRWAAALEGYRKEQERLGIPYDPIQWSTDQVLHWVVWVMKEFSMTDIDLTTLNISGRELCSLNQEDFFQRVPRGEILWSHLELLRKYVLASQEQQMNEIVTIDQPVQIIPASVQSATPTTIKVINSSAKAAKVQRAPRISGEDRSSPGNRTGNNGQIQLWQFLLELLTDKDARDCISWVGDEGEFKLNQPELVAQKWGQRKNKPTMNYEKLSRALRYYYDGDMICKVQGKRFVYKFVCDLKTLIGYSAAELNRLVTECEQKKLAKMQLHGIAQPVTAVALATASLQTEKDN
The procedure, abridged:
as §1

The target of the next experiment is T4, ERG (Homo sapiens, UniProt P11308 1-479).
T4 sequence: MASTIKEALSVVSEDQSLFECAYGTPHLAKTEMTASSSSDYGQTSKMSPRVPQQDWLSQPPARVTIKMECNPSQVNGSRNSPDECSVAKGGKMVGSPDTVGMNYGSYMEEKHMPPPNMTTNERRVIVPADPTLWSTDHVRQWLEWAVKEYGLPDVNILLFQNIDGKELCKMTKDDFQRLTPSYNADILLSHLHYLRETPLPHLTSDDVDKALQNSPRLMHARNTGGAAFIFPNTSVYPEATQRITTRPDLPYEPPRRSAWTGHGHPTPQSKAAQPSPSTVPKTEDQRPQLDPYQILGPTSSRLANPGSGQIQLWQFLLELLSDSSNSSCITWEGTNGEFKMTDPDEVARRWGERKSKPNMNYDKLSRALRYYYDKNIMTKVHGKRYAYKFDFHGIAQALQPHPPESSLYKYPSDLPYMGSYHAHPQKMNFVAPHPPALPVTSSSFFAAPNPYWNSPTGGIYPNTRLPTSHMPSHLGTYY
Summed up: as §1

The target in a further experiment is ELF1 (Homo sapiens, UniProt P32519 1-619). Summed up: as §1
ELF1, sequence (P32519 whole entry): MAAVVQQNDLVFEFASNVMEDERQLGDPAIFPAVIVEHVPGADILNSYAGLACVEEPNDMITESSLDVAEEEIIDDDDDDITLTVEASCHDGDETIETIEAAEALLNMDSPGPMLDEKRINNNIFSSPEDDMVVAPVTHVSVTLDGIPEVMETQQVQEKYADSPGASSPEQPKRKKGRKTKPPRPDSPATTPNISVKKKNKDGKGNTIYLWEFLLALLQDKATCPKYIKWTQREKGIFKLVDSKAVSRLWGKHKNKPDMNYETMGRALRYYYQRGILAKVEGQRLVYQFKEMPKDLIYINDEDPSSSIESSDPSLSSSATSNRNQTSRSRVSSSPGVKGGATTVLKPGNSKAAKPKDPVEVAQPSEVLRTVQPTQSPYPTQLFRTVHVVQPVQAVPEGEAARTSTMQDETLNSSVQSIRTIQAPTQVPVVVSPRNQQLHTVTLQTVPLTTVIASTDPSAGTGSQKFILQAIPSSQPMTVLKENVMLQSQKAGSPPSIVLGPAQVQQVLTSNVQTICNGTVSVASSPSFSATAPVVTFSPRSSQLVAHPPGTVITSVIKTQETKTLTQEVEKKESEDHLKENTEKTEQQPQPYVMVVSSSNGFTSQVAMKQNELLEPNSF
Another experiment addresses T5, EHF (Homo sapiens, UniProt Q9NZC4 1-300).
T5 sequence: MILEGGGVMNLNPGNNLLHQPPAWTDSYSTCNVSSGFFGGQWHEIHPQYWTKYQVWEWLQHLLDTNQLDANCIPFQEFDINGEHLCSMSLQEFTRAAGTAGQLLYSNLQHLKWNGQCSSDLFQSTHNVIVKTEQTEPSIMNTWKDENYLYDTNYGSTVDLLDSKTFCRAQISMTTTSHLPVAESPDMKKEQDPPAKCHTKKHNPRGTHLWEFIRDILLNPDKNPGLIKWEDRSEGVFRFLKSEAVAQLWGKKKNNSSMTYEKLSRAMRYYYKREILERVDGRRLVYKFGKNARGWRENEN
Summed up: as §1

For another experiment, the target named is SPI1 (Homo sapiens, UniProt P17947 1-270). The procedure, abridged: as §1
The target of a further experiment is SPIB (Homo sapiens, UniProt Q01892 1-262). The procedure, abridged:
as §1

The target in another experiment is T6, ELK3 (Homo sapiens, UniProt P41970 1-407).
T6 sequence: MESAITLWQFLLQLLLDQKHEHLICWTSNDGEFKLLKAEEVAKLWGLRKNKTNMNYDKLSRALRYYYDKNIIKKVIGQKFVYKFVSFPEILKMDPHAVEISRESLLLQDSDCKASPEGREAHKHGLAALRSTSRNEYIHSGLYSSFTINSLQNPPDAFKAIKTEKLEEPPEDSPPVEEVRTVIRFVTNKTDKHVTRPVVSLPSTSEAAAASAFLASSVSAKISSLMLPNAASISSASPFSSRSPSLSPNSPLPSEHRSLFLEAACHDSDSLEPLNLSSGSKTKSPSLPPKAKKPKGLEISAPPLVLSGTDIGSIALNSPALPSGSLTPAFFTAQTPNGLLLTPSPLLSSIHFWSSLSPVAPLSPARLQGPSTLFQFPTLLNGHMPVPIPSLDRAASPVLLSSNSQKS
Summed up:
as §1

The next experiment deals with T7, FEV (Homo sapiens, UniProt Q99581 1-238).
T7 sequence: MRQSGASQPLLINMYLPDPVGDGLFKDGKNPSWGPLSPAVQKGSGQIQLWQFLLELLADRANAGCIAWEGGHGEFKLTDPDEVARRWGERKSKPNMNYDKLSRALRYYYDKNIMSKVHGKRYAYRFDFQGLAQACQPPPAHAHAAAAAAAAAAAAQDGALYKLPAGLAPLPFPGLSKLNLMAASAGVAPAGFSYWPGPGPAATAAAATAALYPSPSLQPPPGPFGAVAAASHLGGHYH
The procedure, abridged:
as §1

A further experiment addresses ETV5 (Homo sapiens, UniProt P41161 1-510). Summed up: as §1
A further experiment deals with T8, SPIC (Homo sapiens, UniProt Q8N5J4 1-248).
T8 sequence: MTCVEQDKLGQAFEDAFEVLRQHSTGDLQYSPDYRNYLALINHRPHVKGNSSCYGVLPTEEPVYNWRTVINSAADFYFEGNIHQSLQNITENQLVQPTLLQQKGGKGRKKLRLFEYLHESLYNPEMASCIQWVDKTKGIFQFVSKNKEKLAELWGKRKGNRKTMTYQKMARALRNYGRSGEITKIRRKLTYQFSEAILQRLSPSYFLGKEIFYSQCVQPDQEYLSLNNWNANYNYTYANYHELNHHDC
The procedure, abridged: as §1

A further experiment concerns the target ELF4 (Homo sapiens, UniProt Q99607 1-663). The procedure, abridged:
as §1

The next experiment addresses T9, ELK4 (Homo sapiens, UniProt P28324-2 1-405).
T9 sequence: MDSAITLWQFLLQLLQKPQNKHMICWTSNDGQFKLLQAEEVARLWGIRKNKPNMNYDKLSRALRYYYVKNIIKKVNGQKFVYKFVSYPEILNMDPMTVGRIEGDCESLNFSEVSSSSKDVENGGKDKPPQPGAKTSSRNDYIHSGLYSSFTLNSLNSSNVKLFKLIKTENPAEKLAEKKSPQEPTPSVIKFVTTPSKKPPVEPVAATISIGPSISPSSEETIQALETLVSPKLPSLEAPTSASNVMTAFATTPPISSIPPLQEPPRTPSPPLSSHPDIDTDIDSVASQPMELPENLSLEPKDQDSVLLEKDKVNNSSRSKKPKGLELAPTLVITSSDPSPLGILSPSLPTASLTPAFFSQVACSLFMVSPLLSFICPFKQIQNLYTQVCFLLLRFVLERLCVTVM
The procedure, abridged: as §1

A further experiment addresses T10, ETV2 (Homo sapiens, UniProt O00321 1-342).
T10 sequence: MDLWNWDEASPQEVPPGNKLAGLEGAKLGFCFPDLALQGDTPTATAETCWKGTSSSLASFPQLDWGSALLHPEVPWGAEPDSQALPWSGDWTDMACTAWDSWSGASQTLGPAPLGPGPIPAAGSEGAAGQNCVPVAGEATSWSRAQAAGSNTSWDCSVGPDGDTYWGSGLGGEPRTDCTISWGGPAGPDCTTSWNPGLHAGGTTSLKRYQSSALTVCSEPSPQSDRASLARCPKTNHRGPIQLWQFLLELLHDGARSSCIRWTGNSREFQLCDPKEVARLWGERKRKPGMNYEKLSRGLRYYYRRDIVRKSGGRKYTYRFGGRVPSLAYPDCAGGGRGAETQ
Summed up: as §1

The target in another experiment is T11, ELF3 (Homo sapiens, UniProt P78545 1-371).
T11 sequence: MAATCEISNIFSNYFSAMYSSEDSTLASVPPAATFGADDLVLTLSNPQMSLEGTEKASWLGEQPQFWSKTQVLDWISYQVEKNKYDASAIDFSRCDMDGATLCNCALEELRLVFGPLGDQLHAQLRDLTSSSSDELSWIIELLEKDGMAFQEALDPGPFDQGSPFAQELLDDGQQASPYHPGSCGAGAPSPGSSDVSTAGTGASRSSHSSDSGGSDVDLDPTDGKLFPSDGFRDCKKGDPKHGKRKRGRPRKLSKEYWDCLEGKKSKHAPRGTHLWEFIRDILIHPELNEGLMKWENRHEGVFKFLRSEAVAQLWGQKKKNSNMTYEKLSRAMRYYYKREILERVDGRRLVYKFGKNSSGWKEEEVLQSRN
The procedure, abridged:
as §1

The next experiment concerns the target ETV1 (Homo sapiens, UniProt P50549 1-477). Summed up:
as §1

ETV1, sequence (P50549 whole entry): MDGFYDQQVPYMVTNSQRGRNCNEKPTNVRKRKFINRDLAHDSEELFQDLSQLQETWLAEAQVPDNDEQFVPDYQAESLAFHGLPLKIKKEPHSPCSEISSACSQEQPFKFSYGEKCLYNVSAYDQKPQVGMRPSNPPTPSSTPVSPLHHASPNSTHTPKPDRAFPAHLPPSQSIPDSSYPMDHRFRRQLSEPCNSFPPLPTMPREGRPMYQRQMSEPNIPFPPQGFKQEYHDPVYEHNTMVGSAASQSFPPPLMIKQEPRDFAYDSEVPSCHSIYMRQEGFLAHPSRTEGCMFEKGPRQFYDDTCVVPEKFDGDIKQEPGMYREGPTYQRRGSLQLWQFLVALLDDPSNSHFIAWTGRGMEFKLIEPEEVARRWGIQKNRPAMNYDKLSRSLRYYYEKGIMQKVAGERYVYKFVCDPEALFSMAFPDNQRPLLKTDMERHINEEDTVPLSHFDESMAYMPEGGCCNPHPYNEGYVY
ELF4, sequence (Q99607 whole entry): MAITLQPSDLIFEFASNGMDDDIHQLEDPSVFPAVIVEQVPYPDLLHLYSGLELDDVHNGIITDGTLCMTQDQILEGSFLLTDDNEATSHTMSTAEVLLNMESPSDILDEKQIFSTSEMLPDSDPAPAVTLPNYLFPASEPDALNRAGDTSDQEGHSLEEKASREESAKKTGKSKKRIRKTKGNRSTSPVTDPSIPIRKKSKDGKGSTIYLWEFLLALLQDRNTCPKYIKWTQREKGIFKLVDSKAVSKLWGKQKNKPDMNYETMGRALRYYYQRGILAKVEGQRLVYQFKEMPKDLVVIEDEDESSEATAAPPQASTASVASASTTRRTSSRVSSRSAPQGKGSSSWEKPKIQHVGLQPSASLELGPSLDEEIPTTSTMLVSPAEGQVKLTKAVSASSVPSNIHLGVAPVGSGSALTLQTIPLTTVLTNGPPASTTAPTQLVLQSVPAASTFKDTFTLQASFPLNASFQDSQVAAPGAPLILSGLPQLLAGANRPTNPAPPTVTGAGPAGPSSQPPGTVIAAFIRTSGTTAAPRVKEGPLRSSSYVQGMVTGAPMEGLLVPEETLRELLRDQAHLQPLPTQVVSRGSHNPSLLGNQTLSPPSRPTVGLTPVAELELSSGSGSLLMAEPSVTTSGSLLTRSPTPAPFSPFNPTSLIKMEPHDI
SPIB, sequence (Q01892 whole entry): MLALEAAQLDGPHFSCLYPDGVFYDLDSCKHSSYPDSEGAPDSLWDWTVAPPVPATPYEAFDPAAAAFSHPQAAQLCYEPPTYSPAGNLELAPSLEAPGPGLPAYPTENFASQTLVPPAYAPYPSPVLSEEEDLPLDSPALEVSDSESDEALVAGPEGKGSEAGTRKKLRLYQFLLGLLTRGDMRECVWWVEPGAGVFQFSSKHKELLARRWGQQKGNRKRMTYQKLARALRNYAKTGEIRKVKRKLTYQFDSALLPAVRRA
ETV5, sequence (P41161 whole entry): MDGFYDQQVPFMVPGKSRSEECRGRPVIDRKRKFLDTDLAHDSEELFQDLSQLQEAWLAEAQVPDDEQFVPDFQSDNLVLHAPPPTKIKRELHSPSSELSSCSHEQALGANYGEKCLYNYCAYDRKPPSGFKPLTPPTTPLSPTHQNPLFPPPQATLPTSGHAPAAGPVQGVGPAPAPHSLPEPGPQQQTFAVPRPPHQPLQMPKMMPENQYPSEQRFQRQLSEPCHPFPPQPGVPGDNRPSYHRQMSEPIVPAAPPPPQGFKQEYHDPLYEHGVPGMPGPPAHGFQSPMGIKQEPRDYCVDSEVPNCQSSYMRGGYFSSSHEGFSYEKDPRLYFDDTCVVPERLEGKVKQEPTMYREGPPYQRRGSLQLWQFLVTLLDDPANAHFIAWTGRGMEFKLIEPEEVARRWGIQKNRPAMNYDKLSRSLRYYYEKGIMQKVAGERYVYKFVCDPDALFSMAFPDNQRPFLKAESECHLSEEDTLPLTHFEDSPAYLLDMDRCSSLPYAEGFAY

Turning to GTTCAT, the binding signal in the experiment with FLI1 was 1.19 fold enrichment (6-mer frequency, TF over GST control); with ELK1, 1.25 fold enrichment (6-mer frequency, TF over GST control); in the experiment with GABPA, 1.19 fold enrichment (6-mer frequency, TF over GST control); in the experiment with ERG, 1.1 fold enrichment (6-mer frequency, TF over GST control); with ELF1, 1.13 fold enrichment (6-mer frequency, TF over GST control); in the experiment with EHF it was 1.17 fold enrichment (6-mer frequency, TF over GST control). Moreover, the binding signal is 1.18 fold enrichment (6-mer frequency, TF over GST control) with SPI1; 1.14 fold enrichment (6-mer frequency, TF over GST control) in the experiment with SPIB; 1.15 fold enrichment (6-mer frequency, TF over GST control) with ELK3; 1.1 fold enrichment (6-mer frequency, TF over GST control) with FEV; 1.16 fold enrichment (6-mer frequency, TF over GST control) with ETV5; 1.15 fold enrichment (6-mer frequency, TF over GST control) in the experiment with SPIC. Further, the binding signal in the experiment with ELF4 is 1.18 fold enrichment (6-mer frequency, TF over GST control); in the experiment with ELK4 it was 1.2 fold enrichment (6-mer frequency, TF over GST control); in the experiment with ETV2, 1.01 fold enrichment (6-mer frequency, TF over GST control); with ELF3, 1.04 fold enrichment (6-mer frequency, TF over GST control); in the experiment with ETV1 it was 1.12 fold enrichment (6-mer frequency, TF over GST control).

For TGGTGT, the binding signal with FLI1 was 1.28 fold enrichment (6-mer frequency, TF over GST control); with ELK1 it was 1.18 fold enrichment (6-mer frequency, TF over GST control); with GABPA it was 1.35 fold enrichment (6-mer frequency, TF over GST control); with ERG, 1.33 fold enrichment (6-mer frequency, TF over GST control); with ELF1, 1.33 fold enrichment (6-mer frequency, TF over GST control); with EHF it was 1.31 fold enrichment (6-mer frequency, TF over GST control). Besides, the binding signal is 1.23 fold enrichment (6-mer frequency, TF over GST control) with SPI1; 1.18 fold enrichment (6-mer frequency, TF over GST control) with SPIB; 1.4 fold enrichment (6-mer frequency, TF over GST control) in the experiment with ELK3; 1.14 fold enrichment (6-mer frequency, TF over GST control) in the experiment with FEV; 1.26 fold enrichment (6-mer frequency, TF over GST control) in the experiment with ETV5; 1.09 fold enrichment (6-mer frequency, TF over GST control) with SPIC. For the same sequence, the binding signal with ELF4 was 1.34 fold enrichment (6-mer frequency, TF over GST control); in the experiment with ELK4, 1.31 fold enrichment (6-mer frequency, TF over GST control); with ETV2, 1.45 fold enrichment (6-mer frequency, TF over GST control); with ELF3, 1.25 fold enrichment (6-mer frequency, TF over GST control); with ETV1, 1.2 fold enrichment (6-mer frequency, TF over GST control).
